Laboratory results: the supplement of paper PMC13380429

System: Vero E6 infected with SARS-CoV-2
Experiment: morphology score (similarity to uninfected cells); higher = more like uninfected cells
Details: 24 h

Row | SMILES | morphology score
1 | CCCNC(=O)NS(=O)(=O)c1ccc(Cl)cc1 [chlorpropamide] (10 µM) | 0.266
2 | CC[N+](C)(CC)CC(=O)Nc1c(C)cccc1C [N-methyllidocaine-iodide] (10 µM) | 0.0478
3 | N[C@@H](Cc1cc(I)c(Oc2ccc(O)c(I)c2)c(I)c1)C(=O)O [liothyronine] (10 µM) | 0.106
4 | O=C(c1ccc(F)cc1)C1CCN(CCn2c(=S)[nH]c3ccccc3c2=O)CC1 [altanserin] (10 µM) | -0.0789
5 | CCOc1ccc2ccccc2c1C(=O)N[C@@H]1C(=O)N2[C@@H]1SC(C)(C)[C@@H]2C(=O)O [nafcillin] (10 µM) | -0.164
6 | O=C(O)C(=O)O.[NH-][C@@H]1CCCC[C@H]1[NH-].[Pt+2] [oxaliplatin] (10 µM) | -0.0885
7 | COc1ccc(CCCO[C@@H](Cn2ccnc2)c2ccc(OC)cc2)cc1 (0.833333 µM) | 0.00702
8 | O=C(O)c1cccc(-c2noc(-c3ccccc3F)n2)c1 [ataluren] (10 µM) | -0.00572
9 | C[C@@H]1Cc2c([nH]c3ccccc23)[C@@H](c2c(F)cc(/C=C/C(=O)O)cc2F)N1CC(C)(C)F (10 µM) | -0.0686
10 | CC(C)(C)N1CCC(c2ccccc2)(c2ccccc2)CC1 [budipine] (10 µM) | 0.395
11 | CCC(C)(CN(C)C)OC(=O)c1ccccc1 (stereo not given) [amyleine] (10 µM) | -0.104
12 | NNC(=O)CN1C(=O)CN=C(c2ccccc2)c2cc(Br)ccc21 [gidazepam] (10 µM) | 0.101
13 | CC(C)C(N)C(=O)O (stereo in doubt) [L-valine] (10 µM) | 0.0236
14 | Cc1ccc(-c2csc3ncnc(SCCC(=O)O)c23)cc1 (10 µM) | 0.15
15 | COc1ccc(Cl)c(Nc2ncnc3cc(OCC4CCN(C)CC4)c(OC)cc23)c1 (10 µM) | -0.108
16 | CC(=O)OCC(=O)[C@@]1(OC(C)=O)[C@@H](C)C[C@H]2[C@@H]3C[C@H](F)C4=CC(=O)C=C[C@]4(C)[C@@]3(F)[C@@H](O)C[C@@]21C [diflorasone-diacetate] (10 µM) | 0.0652

System: Vero E6 infected with SARS-CoV-2
Experiment: SARS-CoV-2 infection rate relative to infected DMSO; higher = more infection, active = 60 or less
Details: 24 h

Row | SMILES | SARS-CoV-2 infection rate
17 | CCCNC(=O)NS(=O)(=O)c1ccc(Cl)cc1 [chlorpropamide] (10 µM) | 79.5% (inactive)
18 | CC[N+](C)(CC)CC(=O)Nc1c(C)cccc1C [N-methyllidocaine-iodide] (10 µM) | 100% (inactive)
19 | N[C@@H](Cc1cc(I)c(Oc2ccc(O)c(I)c2)c(I)c1)C(=O)O [liothyronine] (10 µM) | 108% (inactive)
20 | O=C(c1ccc(F)cc1)C1CCN(CCn2c(=S)[nH]c3ccccc3c2=O)CC1 [altanserin] (10 µM) | 99% (inactive)
21 | CCOc1ccc2ccccc2c1C(=O)N[C@@H]1C(=O)N2[C@@H]1SC(C)(C)[C@@H]2C(=O)O [nafcillin] (10 µM) | 112% (inactive)
22 | O=C(O)C(=O)O.[NH-][C@@H]1CCCC[C@H]1[NH-].[Pt+2] [oxaliplatin] (10 µM) | 112% (inactive)
23 | COc1ccc(CCCO[C@@H](Cn2ccnc2)c2ccc(OC)cc2)cc1 (0.833333 µM) | 107% (inactive)
24 | O=C(O)c1cccc(-c2noc(-c3ccccc3F)n2)c1 [ataluren] (10 µM) | 112% (inactive)
25 | C[C@@H]1Cc2c([nH]c3ccccc23)[C@@H](c2c(F)cc(/C=C/C(=O)O)cc2F)N1CC(C)(C)F (10 µM) | 105% (inactive)
26 | CC(C)(C)N1CCC(c2ccccc2)(c2ccccc2)CC1 [budipine] (10 µM) | 76.5% (inactive)
27 | CCC(C)(CN(C)C)OC(=O)c1ccccc1 (stereo not given) [amyleine] (10 µM) | 120% (inactive)
28 | NNC(=O)CN1C(=O)CN=C(c2ccccc2)c2cc(Br)ccc21 [gidazepam] (10 µM) | 100% (inactive)
29 | CC(C)C(N)C(=O)O (stereo in doubt) [L-valine] (10 µM) | 109% (inactive)
30 | Cc1ccc(-c2csc3ncnc(SCCC(=O)O)c23)cc1 (10 µM) | 103% (inactive)
31 | COc1ccc(Cl)c(Nc2ncnc3cc(OCC4CCN(C)CC4)c(OC)cc23)c1 (10 µM) | 114% (inactive)
32 | CC(=O)OCC(=O)[C@@]1(OC(C)=O)[C@@H](C)C[C@H]2[C@@H]3C[C@H](F)C4=CC(=O)C=C[C@]4(C)[C@@]3(F)[C@@H](O)C[C@@]21C [diflorasone-diacetate] (10 µM) | 113% (inactive)

System: Vero E6 infected with SARS-CoV-2
Experiment: inhibition of SARS-CoV-2 cytopathic effect; higher = more antiviral protection, active = above 15
Details: 1 nM; 48 h

Row | SMILES | inhibition of SARS-CoV-2 cytopathic effect
33 | Cc1cnc(-c2cnc(NCCNc3ccc(C#N)cn3)nc2-c2ccc(Cl)cc2Cl)[nH]1 | 2.72% (inactive)
34 | CC1(C)C(=O)N(c2ccc(C#N)c(C(F)(F)F)c2)C(=O)N1CCCCO | 2.69% (inactive)
35 | Fc1ccc(C(c2ccc(F)cc2)N2CCN(C/C=C/c3ccccc3)CC2)cc1 [flunarizine] | -1.77% (inactive)
36 | Sc1nc2ccccc2s1 [benzo[d]thiazole-2(3H)-thione] | -1.3% (inactive)
37 | O=c1cc(N2CCOCC2)oc2c(-c3cccc4c3sc3ccccc34)cccc12 | 1.01% (inactive)
38 | CCCNC(=O)NS(=O)(=O)c1ccc(Cl)cc1 [chlorpropamide] | 0.91% (inactive)
39 | Cc1ccc(-c2c(-c3nn(C)c4ncnc(N5CC[C@H](N6CCCCC6)C5)c34)cnn2C)cc1 | -0.9% (inactive)
40 | N[C@@H](CSS(=O)(=O)O)C(=O)O [S-sulfo-L-cysteine] | -0.33% (inactive)
41 | Nc1sc2c(c1C(=O)c1ccc(Cl)cc1)CCCC2 | -0.5% (inactive)
42 | COc1cc(C(=O)NCc2ccc(OCCN(C)C)cc2)cc(OC)c1OC [trimethobenzamide] | -2.2% (inactive)
43 | CO[C@H]1O[C@@H]2O[C@@]3(C)CC[C@H]4[C@H](C)CC[C@@H]([C@H]1C)[C@@]24OO3 [artemether] | 7.32% (inactive)
44 | COCCCN1CCC(NC(=O)c2cc(Cl)c(N)c3c2OCC3)CC1 [prucalopride] | 0.43% (inactive)
45 | Cn1cc([S+](C)[O-])c(=O)c2ccc(F)cc21 (stereo not given) [flosequinan] | -1.94% (inactive)
46 | CCc1cc(C(C)=O)c(O)cc1OCCCCCC(C)(C)c1nn[nH]n1 | -2.28% (inactive)
47 | N[C@@H](C(=O)N[C@@H]1C(=O)N2C(C(=O)O)=C(Cl)CC[C@H]12)c1ccccc1 [loracarbef] | 7.18% (inactive)
48 | COCCCOc1ccnc(C[S+]([O-])c2nc3ccccc3[nH]2)c1C (stereo not given) [rabeprazole] | -0.56% (inactive)
49 | Nc1nc(O)c2nc(Br)n([C@@H]3O[C@@H]4COP(=O)(O)O[C@H]4[C@H]3O)c2n1 [8-bromo-cGMP] | 0.61% (inactive)
50 | CCCC(=O)N1CCCN(c2nc(N)c3cc(OC)c(OC)cc3n2)CC1 [bunazosin] | -0.32% (inactive)
51 | Oc1ccc2c3c1O[C@H]1[C@@H](O)CC[C@@]4(O)[C@@H](C2)N(CC2CCC2)CC[C@]314 [nalbuphine] | 2.57% (inactive)
52 | Nc1ccc(S(=O)(=O)Nc2nccs2)cc1 [sulfathiazole] | 1.78% (inactive)
53 | CC[C@H](/C=C/[C@@H](C)[C@H]1CC[C@H]2[C@@H]3CC=C4C[C@@H](O)CC[C@]4(C)[C@H]3CC[C@]12C)C(C)C [Stigmasterol (Stigmasterin)] | 0.05% (inactive)
54 | Cc1nn(C)c2c1C(c1cccc(Cl)c1)=NCCN2 [zometapine] | -1.8% (inactive)
55 | CCC1=C(C)CN(C(=O)NCCc2ccc(S(=O)(=O)NC(=O)N[C@H]3CC[C@H](C)CC3)cc2)C1=O [glimepiride] | -3.26% (inactive)
